From PubChem BioAssay
Rab9 prom act: Rab9 promoter activation; 320,000 compounds, 2.8% hits; Huh7 Rab9 promoter-luciferase reporter, luminescence, 24 h; AID 485297; Potency, µM (top dose mostly 9.22 µM), for the others: at the top dose activation, negative = inhibition, usual class: activators; further: % of control where 0% means no effect; nearly all actives have a fitted effect of over 60% in size
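Measured in stably transfected Huh7 cells bearing a Rab9 promoter–luciferase construct: 24 h compound treatment at 37 °C, followed by luminescence detection.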
ELG1 genotoxic: inducers of genotoxicity in HEK293T ELG1-luciferase cells; Potency, µM (titrated, usually from 46 µM), for the others: at the highest dose activity change, positive = activation, most hits filed as activators; AID 504466; 330,000 compounds, 1.3% hits; HEK293T ELG1-luciferase reporter, luminescence, 16 h; further: % of control where 0% means no effect; nearly all actives have a fitted effect of over 60% in size
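ELG1-luciferase HEK293T cells, 2,000/well; compound pinned in; 16 hr, 37 °C, 5% CO2; ONE-Glo, 30 min RT; luminescence on CCD imager.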
NPC1 prom act: NPC1 promoter activation | Potency, µM (series often up to 9.22 µM), without a hit: at the highest dose activation, hits mostly activators | 320,000 compounds, 2.4% hits | Huh7 NPC1 promoter luciferase reporter, 24 h; further: % of control where 0% means no effect; nearly all actives have a fitted effect of over 60% in size
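In 1536-well qHTS, Huh7 cells harboring an NPC1 promoter–luciferase construct received compound for 24 h; activation was quantified by luminescence following luciferase reagent addition.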
SMN2 splice up: enhancers of SMN2 splice variant expression; HEK293 SMN2-luciferase splicing reporter, luminescence, 30-36 h; Potency, µM (top dose mostly 46.1 µM), for inactives: at the highest dose activity change, positive = activation, most hits filed as activators; 210,000 compounds, 2.8% hits; AID 1458; further: % of control where 0% means no effect; nearly all actives have a fitted effect of over 55% in size
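HEK293 cells carry an SMN2 […]–luciferase reporter in which exon 7 inclusion puts luciferase in frame. Cells were plated 10-12 h before compound addition, then incubated 30-36 h at 37C. ONE-Glo luminescence was read; sodium butyrate at 4.5 mM final served as control.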
FLuc modulator: counter-screen for miR-21 project: firefly luciferase inhibitors or activators; purified FLuc, Km substrates, luminescence inhibition; AID 588342; Potency, µM (top dose mostly 57.5 µM), inactives show at the highest dose activity change, negative = inhibition, actives largely listed as inhibitors; 360,000 compounds, 6.9% hits; P08659;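 further: plate controls were vehicle for no effect and reference inhibitor for full effect; nearly all actives have a fitted effect of over 55% in size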
Target sequence (P08659 whole entry, looked up): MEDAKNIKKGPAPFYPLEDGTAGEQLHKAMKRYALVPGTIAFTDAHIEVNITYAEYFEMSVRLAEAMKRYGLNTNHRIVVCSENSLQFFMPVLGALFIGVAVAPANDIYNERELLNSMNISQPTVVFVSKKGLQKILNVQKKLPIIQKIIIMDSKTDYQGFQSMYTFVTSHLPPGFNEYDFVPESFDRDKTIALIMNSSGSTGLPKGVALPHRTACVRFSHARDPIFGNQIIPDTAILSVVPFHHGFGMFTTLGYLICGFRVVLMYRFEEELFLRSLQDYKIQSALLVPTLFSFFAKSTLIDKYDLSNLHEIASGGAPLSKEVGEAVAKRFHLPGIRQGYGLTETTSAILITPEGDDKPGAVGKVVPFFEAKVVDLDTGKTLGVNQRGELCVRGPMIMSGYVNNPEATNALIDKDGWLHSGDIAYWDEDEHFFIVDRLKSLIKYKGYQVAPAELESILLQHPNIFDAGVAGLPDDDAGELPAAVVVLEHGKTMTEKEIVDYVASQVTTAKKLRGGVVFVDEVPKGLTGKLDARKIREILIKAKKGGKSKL
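Purified P. pyralis luciferase (10nM final) with 10uM D-luciferin and 10uM ATP (Km levels) in 50mM Tris acetate pH 7.5, 10mM Mg acetate, 0.01% Tween-20, 0.05% BSA; qHTS 6-point titration, ~60 µM downward; luminescence read.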
* marks the source's active call; other numbers are inactive results; ? = inconclusive; · = no result given; [ ] = another dose, or the depositor's remark. This is a sample that favours compounds with a hit; in the whole collection about 7.4% have one here. The call rests on the fitted dose curve; in most records, active means well fitted curve in the direction sought with a large enough effect; inconclusive means small, poorly fitted or top-dose-only effect, or another doubt; inactive means no such curve, though single readings can be large; an effect the other way counts as inactive or inconclusive. Potency means the concentration at half of the fitted maximal effect.

SMILES | Rab9 prom act | ELG1 genotoxic | NPC1 prom act | SMN2 splice up | FLuc modulator
Cc1ccc(-c2nc(C=Nc3ccccc3)c(O)o2)cc1 | ? | ? | 17.6% | · | 9.53µM*
C/C(=N\Nc1nncc2ccccc12)c1ccc(O)cc1 | 0.708µM* | 28.4% | 1.26µM* | · | 0.953µM*
COCCN1Cc2c(sc(C)c2C)N(C(=O)c2ccccc2)C1 | 14.9% | 4.7% | ? | 14.7% | 19µM*
CCOc1ccc(/C=N/NC(=O)c2[nH]ncc2Br)c(O)c1 | ? | ? | ? | 3.55µM* | 2.13µM*
COc1ccccc1Nc1nc(-c2sc(NC(=O)c3ccccc3)nc2C)cs1 | 6.4% | -1.2% | -2.9% | -5.3% | 21.3µM*
COCCn1c(-c2cc(OC)c(OC)c(OC)c2)nc2oc3ccccc3c(=O)c2c1=O | 2.0% | -8.6% | -0.8% | 14.1µM* | -0.4%
CC(Oc1ccccc1)C(=O)OCC(=O)Nc1sccc1C(N)=O (configuration not stated) | 2.0% | -0.3% | -4.3% | · | -1.2%
CCOC(=O)c1c(N/N=C/c2cccnc2)n[nH]c1C | 14.1% | 15.9% | -12.6% | · | ?
CCCc1cc(-c2n[nH]c(C)c2-c2ccc(C(=O)OCC)o2)c(O)cc1O | 0.5% | -12.5% | -3.6% | -17.5% | -1.9%
Cc1cc(NC(=O)CSc2nc3c(C)ccc(C)c3cc2C#N)no1 | 0.3% | 16.9% | -15.9% | · | 0.4%
Cc1nc2scc(C)n2c(=O)c1S(=O)(=O)Nc1ccc(OC(F)(F)F)cc1 | -0.9% | -1.4%[9.26 µM] | -5.7% | · | 0.8%
CC/C(=N\NC(=O)c1csc(C)c1C)c1cccs1 | 1.12µM* | ? | 2µM* | 14.1µM* | 2.39µM*
COc1ccc(OC)c2sc(N3CCc4ccccc4C3)nc12 | 23.7% | 7.0% | -1.4% | 2.6% | 12µM*
O=C1C(C=NCc2cccnc2)=C(O)c2ccccc21 | ? | 2.06µM* | 14.0% | · | 1.9µM*
COc1cc(C(=O)Nc2scc(-c3ccc(Br)cc3)c2C(=O)O)cc(OC)c1OC | 6.7% | -8.8% | -5.9% | · | -1.9%
O=C(Nc1nc2ccccc2[nH]1)C1CCC1 | 2.82µM* | ? | ? | 12.6µM* | 16.9µM*
O=C(/C=C/c1ccccc1F)c1ccoc1 | 4.3% | -1.2% | -4.0% | 1.2% | 12µM*
COc1ccccc1N1CCN(C(=O)CNC(=O)c2cn(-c3ccccc3OC)c(=O)c3ccccc23)CC1 | 22.2% | 6.7% | 7.4% | 9.0% | 6.75µM*
CSC(=S)N/N=C/c1ccc(Br)cc1 | -1.4% | -2.1% | -3.6% | 10.0% | -17.4%
Cc1cccc(C(=O)NNC(=O)c2ccccc2O)c1 | ? | ? | 3.16µM* | · | 21.3µM*
COc1ccc(-c2nc3ccccc3o2)cc1OC | 22.4% | ? | ? | · | 10.7µM*
Cc1ccc2c(c1)c(-c1csc(N)n1)c(C)n2C | -2.2% | -9.9% | 4.1% | · | 4.8%
CCOC(=O)c1c(NC(=S)Nc2ccc(Cl)cc2)sc(C)c1C | -0.4% | 5.2% | 1.5% | 5.9% | 2.8%
O=C(NCc1ccccc1Cl)c1ccc(Cn2c(SCc3ccccc3)nc3cccnc32)cc1 | · | · | · | · | 5.36µM*
COc1ccc(NC2CCCN(C(=O)c3c(C)noc3C)C2)cc1 (configuration not stated) | 7.9% | 6.8% | 6.6% | · | 4.0%
SMILES | Rab9 prom act | ELG1 genotoxic | NPC1 prom act | SMN2 splice up | FLuc modulator
Cc1ccc(Nc2nc(N)nc(CSC(=S)N3CCOCC3)n2)cc1 | ? | ? | 2.82µM* | ? | 15.1µM*
Cc1ccc(-n2nc(C)c3cc(C(=O)O)sc32)cc1 | -3.5% | 3.3% | -1.3% | 8.1% | 19µM*
CCCc1cc(=O)[nH]c(SCC(=O)Nc2cccc(S(=O)(=O)N3CCCCC3)c2)n1 | -0.5% | 0.8% | 3.2% | · | -7.4%
O=C(c1ccccc1)c1cc(-c2ccccc2)on1 | 0.631µM* | 2.06µM* | 0.562µM* | ? | 0.213µM*
O=C(CSc1nncc(=O)[nH]1)NC1CCCCC1 | 0.1% | -0.3% | -3.0% | · | -0.4%
Cc1ccc(C(=O)n2cnc3ccccc32)cc1C | 7.6% | -0.3% | -2.3% | · | 12µM*
Cn1c(=O)cc(SCC(=O)NCc2ccc(F)cc2)c2cc(Cl)ccc21 | · | · | · | -6.7% | 1.0%
COC(=O)c1ccc(OC(=O)c2ccco2)cc1 | -1.5% | 2.2% | 9.9% | 1.0% | ?
c1ccc2oc(-c3ccc4nc[nH]c4c3)nc2c1 | 1.58µM* | 20.6µM* | 2.51µM* | 12.6µM* | 3.38µM*
CCc1ccc(C2CC(c3ccco3)=NN2S(C)(=O)=O)cc1 (configuration not stated) | 0.316µM* | ? | 0.447µM* | 0.501µM* | 1.35µM*
CSc1nnc(-c2ccc(Cl)cc2Cl)o1 | ? | ? | ? | 15.6% | 12µM*
CCSc1nnc(-c2ccc(Cl)cc2Cl)o1 | ? | 4.11µM* | 2.51µM* | ? | 9.53µM*
S=C(NCC1CC1)N/N=C/c1ccccc1Cl | 21.3% | 1.5% | 20.9% | · | -5.3%
COc1cc(-c2nnc(SCC(=O)Nc3ccc(C(=O)O)cc3)o2)cc(OC)c1OC | · | 2.1% | · | · | ·
NS(=O)(=O)c1ccc(NC(=O)/C=C/c2cn(-c3ccccc3)nc2-c2cccc(Cl)c2)cc1 | -9.1% | 16.3% | -5.4% | -12.5% | -4.0%
CS(=O)(=O)c1ccccc1C(=O)Nc1ccc(-c2nc3ccccc3[nH]2)cc1 | 3.55µM* | 11.4% | ? | · | 13.5µM*
CCOC(=O)c1nn(-c2ccc(C)cc2)cc1O | ? | 3.16µM* | 4.47µM* | ? | 7.57µM*
COc1ccc(COc2ccc3c(C)cc(=O)oc3c2)cc1 | ? | 9.2µM* | 2.24µM* | · | 5.36µM*
Cn1c(-c2nonc2NC(=O)c2ccc(C(C)(C)C)cc2)nc2ccccc21 | -3.8% | -2.1% | 0.0% | -2.4% | -6.4%
O=C(OCC(=O)N1CCN(C(=O)c2ccco2)CC1)c1cc(-c2cccc(Br)c2)nc2ccccc12 | -6.5% | -22.7% | 0.8% | -11.7% | 9.53µM*
COCC(C)n1c(C)cc(C(=O)CSc2ccc(NC(C)=O)cc2)c1C (configuration not stated) | ? | 7.94µM* | ? | -40.1% | -18.9%
COc1ccc(NC(=O)c2cccnc2)cc1 | 12.0% | 9.9% | 0.6% | · | -1.9%
O=[N+]([O-])c1ccc(O)c(C=Nc2ccc3nc(-c4ccccc4)[nH]c3c2)c1 | 3.16µM* | ? | ? | 10.2%[1.84 µM] | 5.36µM*
Cc1cccc(NC(=O)CSc2nc3ccccc3o2)c1 | 0.891µM* | 1.46µM* | 1.41µM* | ? | ?
C=C1C[C@@]23CC[C@H]4[C@@](C)(CCC[C@@]4(C)C(=O)OC4OC(CO)C(O)C(O)C4O)[C@@H]2CC[C@]1(OC1OC(CO)C(O)C(O)C1OC1OC(CO)C(O)C(O)C1O)C3 (some centres not stated) | -7.7%[46.1 µM] | · | -4.7%[46.1 µM] | · | ·
CCN(C(=O)c1ccc(S(=O)(=O)N2CCC(C)CC2)cc1)C1CCS(=O)(=O)C1 (configuration not stated) | -1.4% | 1.1% | 2.2% | · | -2.3%
Cc1sc(NC(=S)NC(=O)c2ccco2)c(C#N)c1C | ? | ? | 0.2% | · | 2.69µM*
CCCCCC(O)(c1ccc(OCC)cc1)C(CN1CCOCC1)c1ccccc1 (configuration not stated) | -5.1% | -10.1% | -6.2% | · | -0.7%
